Results on seven compounds are retold here after PubChem BioAssay (NCATS).

Structures are written as SMILES. Values joined by “and” are separate entries in the source; they are usually repeats but may differ in a detail not shown here. Identical values can stand only once. Results filed as inconclusive are left out. Active and inactive are the calls of the source. Unless noted, calls follow the shape of the dose curve; as a rule, active = well fitted curve in the direction sought with a large enough effect; inconclusive = small, poorly fitted or top-dose-only effect, or another doubt; inactive = no such curve, though single readings can be large; an effect the other way counts as inactive or inconclusive.

Assay [1] is described as follows: Cell Viability - BJ (AID 421; calls by dose curve;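 also: potency is read from the fitted curve at half-maximal effect; cells exposed to compound for 40 hours at 37 °C before readout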). To be noted: BJ fibroblast viability, qHTS. Summed up:
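Cytotoxicity in human BJ foreskin fibroblasts is scored as loss of cellular ATP after a 40-hour exposure, measured by luciferase luminescence. Controls are DMSO and 100 uM tamoxifen.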

The nature of assay [2]: Cell Viability - HepG2 (AID 433; calls by dose curve;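 also: potency is read from the fitted curve at half-maximal effect; cells exposed to compound for 40 hours; potency for ATP loss meaning cytotoxicity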). The note with it: qHTS. In outline: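 ATP luminescence (CellTiter-Glo) after 40 h compound exposure, 37 °C, HepG2, 1500 cells/well, complete medium. Normalized: DMSO = basal, 100 uM tamoxifen = 100% inhibition. AC50 via standard Hill equation.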
Background: Quantitative high-throughput screening tests each substance at several concentrations.

A short description of assay [3]: Cell Viability - Mesenchymal (AID 546).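 Also: cells exposed to compound for 40 hours before reading.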 The note with it: mesenchymal cells viability, qHTS; activity change, negative = cytotoxicity: at 91.7 µM (top of the series). In outline:
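Human kidney mesenchymal cells from normal renal glomeruli, 1000 cells/well, rested 5 hr at 37 °C, then treated 40 hr at 37 °C in complete medium. Cellular ATP read by CellTiter-Glo luminescence; AC50 from Hill-equation fits.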

Assay [4] in a line: Cellular Toxicity (caspase-3) Jurkat (AID 655).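 Also: cells exposed to compound for 16 h at 37 °C before reading.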 To be noted: Jurkat caspase-3 activation, luminescence; caspase-3 activation: at 92.2 µM (top of the series), DMSO = 0%, tamoxifen = 100%. In outline: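 Luminescent caspase-3/7 readout (aminoluciferin substrate cleavage) in human T-cell leukemia Jurkat cells after 16 hr compound exposure. Concentration-response normalized to DMSO and 100 uM tamoxifen; AC50 by standard Hill equation.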

Assay [5] in a line: Cell Viability - LYMP2-003 (AID 965).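 Also: cells exposed to compounds for 24 h before reading; nearly all actives have a fitted effect of over 50% in size.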 Also: potency is read from the fitted curve at half-maximal effect.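 As to activity change, negative = cytotoxicity: 0% = DMSO only and full effect = 92 µM tetraoctylammonium bromide.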 The note with it: LYMP2-003 lymphoblastoid cell viability; series mostly up to 92.2 µM. Summed up: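 CellTiter-Glo luminescence (cellular ATP) after 24 h compound exposure at 37 C in complete medium; 2500 cells/well, 5 h settling beforehand. Concentration-response fitted to standard Hill equation for AC50. Tetraoctylammonium bromide served as positive control.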

Assay [6] is described as follows: Cell Viability - LYMP2-011 (AID 969). Also: nearly all actives have a fitted effect of over 60% in size. Also: potency is read from the fitted curve at half-maximal effect. To be noted: LYMP2-011 lymphoblastoid cells viability; series mostly up to 92.2 µM. In outline: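 Acute toxicity is scored as a concentration-dependent drop in intracellular ATP of a human lymphoblastoid line after 24 hr treatment. Values are AC50s modeled with the Hill equation.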
A short description of assay [7]: Cell Viability - LYMP2-021 (AID 974).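 Also: compound exposure lasts 24 hours at 37 °C; nearly all actives have a fitted effect of over 55% in size.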 Also: potency is read from the fitted curve at half-maximal effect. As to activity change, negative = cytotoxicity: % is scaled to controls: 0 for no effect and ±100 for the full control effect. The note with it: LYMP2-021 lymphoblastoid cells viability; series mostly up to 92.2 µM. In outline:
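Concentration-response cytotoxicity in a human lymphoblastoid line: 24 hr treatment at 37 C in complete culture medium, tetraoctylammonium bromide as positive control, luminescent ATP quantitation as viability measure.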

Assay [8] in a line: Cell Viability - LYMP2-023 (AID 975). Also: nearly all actives have a fitted effect of over 55% in size. Also: potency is read from the fitted curve at half-maximal effect.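 As to activity change, negative = cytotoxicity: cellular ATP measured by luciferase luminescence as viability proxy; plate controls were DMSO only for no effect and 92 µM tetraoctylammonium bromide control for full effect.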 To be noted: LYMP2-023 lymphoblastoid cell viability; series mostly up to 92.2 µM. Summed up:
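Concentration-dependent drop in intracellular ATP measures acute cytotoxicity in a human lymphoblastoid line treated for 24 hours in complete culture medium. AC50 values are taken from Hill-equation fits of qHTS data.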

A short description of assay [9]: Cell Viability - LYMP2-025 (AID 976).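 Also: plate controls were DMSO only for no effect and tetraoctylammonium bromide control for full effect.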 To be noted: LYMP2-025 lymphoblastoid cell viability; series mostly up to 92.2 µM. Summed up: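 In qHTS format, LYMP2-025 lymphoblastoid cells in complete culture medium received compound for 24 hr; ATP-based CellTiter-Glo signal gave viability, with AC50 derived by Hill equation.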
Assay [10] can be described thus: Cell Viability - LYMP2-002 (AID 977).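 Also: plate controls were DMSO only for no effect and 92 µM tetraoctylammonium bromide for full effect.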 To be noted: LYMP2-002 lymphoblastoid cell viability, qHTS; series mostly up to 92.2 µM. In outline:
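Human lymphoblastoid LYMP2-002 cells, 2500 per well, exposed to compounds for 24 h at 37 C in complete medium; viability read as intracellular ATP by CellTiter-Glo luminescence, AC50 from Hill fits.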

A short description of assay [11]: Cell Viability - LYMP2-008 (AID 980). Also: nearly all actives have a fitted effect of over 60% in size. Also: potency is read from the fitted curve at half-maximal effect. As to activity change, negative = cytotoxicity: % is scaled to controls: 0 for no effect and ±100 for the full control effect. To be noted: LYMP2-008 lymphoblastoid cell viability, qHTS; series mostly up to 92.2 µM. Summed up: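 Acute cytotoxicity is scored as concentration-dependent loss of cellular ATP in a human lymphoblastoid line after 24 hr treatment at 37 C. ATP is quantified by luciferase luminescence.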
The nature of assay [12]: Cell Viability - LYMP2-014 (AID 983). Also: nearly all actives have a fitted effect of over 50% in size. Also: potency is read from the fitted curve at half-maximal effect.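 As to activity change, negative = cytotoxicity: plate controls were DMSO only for no effect and 92 µM tetraoctylammonium bromide for full effect.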 The note with it: LYMP2-014 lymphoblastoid cells, viability qHTS; series mostly up to 92.2 µM. In outline: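 Decrease in intracellular ATP after 24 hr treatment at 37 C, measured by luciferase luminescence, indicated cytotoxicity. Concentration-response data were fitted with the standard Hill equation to give AC50.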
Assay [13] in a line: Cell Viability - LYMP2-016 (AID 984). Also: nearly all actives have a fitted effect of over 55% in size. Also: potency is read from the fitted curve at half-maximal effect. As to activity change, negative = cytotoxicity: % is scaled to controls: 0 for no effect and ±100 for the full control effect. The note with it: LYMP2-016 lymphoblastoid cell viability, qHTS; series mostly up to 92.2 µM. In outline: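 qHTS, 1536-well: 2500 LYMP2-016 cells/well, 5 hr 37 C, compound added, 24 hr 37 C, CellTiter-Glo 30 min RT, luminescence. Tetraoctylammonium bromide positive control. AC50 via Hill fit.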
A short description of assay [14]: Cell Viability - LYMP2-018 (AID 985).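 Also: compound exposure lasted 24 hr at 37 °C; nearly all actives have a fitted effect of over 50% in size.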 Also: potency is read from the fitted curve at half-maximal effect.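 As to activity change, negative = cytotoxicity: plate controls were DMSO only for no effect and tetraoctylammonium bromide at 92 µM for full effect.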 The note with it: LYMP2-018 lymphoblastoid cells, viability (qHTS); series mostly up to 92.2 µM. Summed up:
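Acute cytotoxicity is scored as a concentration-dependent drop in intracellular ATP after 24 hr exposure of the lymphoblastoid line in complete culture medium, measured by luciferase luminescence. Potency is expressed as AC50 from Hill modelling.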

Assay [15] in a line: Cell Viability - LYMP2-022 (AID 987). Also: nearly all actives have a fitted effect of over 55% in size. Also: potency is read from the fitted curve at half-maximal effect. To be noted: LYMP2-022 lymphoblastoid cell viability; series mostly up to 92.2 µM. Summed up:
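Acute toxicity in a human lymphoblastoid line is scored as decreased intracellular ATP after 24 hr compound treatment at 37 C. ATP is measured by CellTiter-Glo luminescence; curves are fitted with the Hill equation to give AC50.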

The nature of assay [16]: Cell Viability - LYMP2-024 (AID 988). Also: nearly all actives have a fitted effect of over 60% in size. Also: potency is read from the fitted curve at half-maximal effect.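 As to activity change, negative = cytotoxicity: plate controls were DMSO only for no effect and 92 µM tetraoctylammonium bromide for full effect.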 The note with it: LYMP2-024 lymphoblastoid cell viability; series mostly up to 92.2 µM. Summed up: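 Acute toxicity is measured as concentration-dependent loss of intracellular ATP in a human lymphoblastoid line treated 24 hours at 37 C. Luciferase luminescence quantifies ATP; AC50 values come from standard Hill-equation modelling.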

A short description of assay [17]: Cell Viability - LYMP2-026 (AID 989). Also: nearly all actives have a fitted effect of over 50% in size. Also: potency is read from the fitted curve at half-maximal effect. The note with it: LYMP2-026 lymphoblastoid cell viability, qHTS; series mostly up to 92.2 µM. Summed up:
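Concentration-dependent loss of intracellular ATP in human lymphoblastoid cells after 24 hr at 37 C, quantified by luciferase luminescence. AC50 derived from standard Hill equation.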

Assay [18] in a line: qHTS assay for small molecule antagonists of retinoid X receptor alpha signaling (AID 588546; active = well fitted inhibition curve with a large enough effect in the signal ratio, with a control signal flat, not every such curve was filed as active; the % refers to the signal ratio;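 also: cells stimulated with 9-cis-retinoic acid as agonist; % is scaled to controls: 0 for no effect and ±100 for the full control effect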). To be noted: HEK293T RXRa-UAS-bla, beta-lactamase ratio, antagonist mode; measured here: W530 green channel, cytotoxicity proxy. In outline: (§1)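 Beta-lactamase reporter inhibition, read as CCF4 fluorescence ratio (ex 405, em 460/530 nm) after 2 h at RT. HEK293T UAS-bla cells, 2500/well, were stimulated with 9-cis-RA at 500 or 100 nM final alongside test compound for 18 h at 37 C.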

In assay [19] the target is Retinoic acid receptor RXR-alpha (Homo sapiens) (UniProt P19793). The description is as above. To be noted: HEK293T RXRa-UAS-bla, beta-lactamase ratio, antagonist mode. Summed up: as §1
Chain of Retinoic acid receptor RXR-alpha (Homo sapiens) (P19793 whole entry, looked up): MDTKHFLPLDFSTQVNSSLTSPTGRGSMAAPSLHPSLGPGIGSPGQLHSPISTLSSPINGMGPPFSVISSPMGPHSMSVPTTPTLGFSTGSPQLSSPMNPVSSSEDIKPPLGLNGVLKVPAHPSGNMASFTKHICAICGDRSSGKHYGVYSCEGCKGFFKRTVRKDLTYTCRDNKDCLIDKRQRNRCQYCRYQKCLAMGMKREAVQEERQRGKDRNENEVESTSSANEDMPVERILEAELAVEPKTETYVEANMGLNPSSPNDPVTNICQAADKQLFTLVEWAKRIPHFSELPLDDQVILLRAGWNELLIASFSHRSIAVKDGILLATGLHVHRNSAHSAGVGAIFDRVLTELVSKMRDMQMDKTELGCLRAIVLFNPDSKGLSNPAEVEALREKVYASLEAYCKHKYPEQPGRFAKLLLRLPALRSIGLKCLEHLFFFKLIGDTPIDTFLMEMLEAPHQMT
The nature of assay [20]: qHTS assay for environmental chemicals that activate the Aryl hydrocarbon Receptor (AhR) signaling pathway (AID 651777). Also: % of control where 0% means no effect; nearly all actives have a fitted effect of over 15% in size. To be noted: 1A2-DRE human hepatoma cells, luciferase, 24 h; activation: stronger effect = higher value. In outline:
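AhR activation is scored as a rise in luciferase from a stable DRE–CYP1A2 promoter construct in human hepatoma cells. Treatment lasts 24 hr at 37 C; detection uses One-Glo after 30 min at room temperature.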

For the compound `Cc1ccc(S(N)(=O)=O)cc1`, the Potency in [1] and in assay [2] was > 92 µM (inactive) throughout. The Potency result in assay [3], in assay [4], in [5], in [6], in assay [7] and in assay [8] was “inactive” each time. The Potency result in assay [9], in [10], in assay [11], in [12], in assay [13] and in [14] was “inactive” throughout. The Potency entry in [15], in assay [16] and in assay [17] was “inactive” throughout. The max response in assay [18] was -1.11% and -7.98%; in assay [19] it was 8.77% (inactive) and 1.7% (inactive). Further, the activation in assay [20] was -0.842% (inactive).
`NC(=O)c1ccc([N+](=O)[O-])cc1`: the Potency in [1] and in assay [2] was > 92 µM (inactive) each time. The Potency entry in [3], in assay [4], in [5], in assay [6], in assay [7] and in assay [8] was “inactive” throughout. Also, the Potency result in assay [9], in assay [10], in [11], in [12], in assay [13] and in [14] was “inactive” throughout. Moreover, the Potency result in assay [15], in assay [16] and in assay [17] was “inactive” throughout. Further, the max response in assay [18] is -6.07%; in [19] it was -5.31% (inactive). The activation in assay [20] was -1.24% (inactive).
Take `Nc1cnn([C@@H]2O[C@H](CO)[C@@H](O)[C@H]2O)c(=O)n1`: the Potency in [1] and in assay [2] was > 92 µM (inactive) each time. Also, the Potency result in [3], in assay [4], in [6], in assay [7], in assay [8] and in assay [9] was “inactive” in each case. In addition, the Potency entry in assay [10], in assay [11], in assay [12], in assay [13], in assay [14] and in assay [15] was “inactive” throughout. For the same compound, the Potency result in [16] and in [17] was “inactive” in each case. Besides, the max response in assay [18] is 8.26%; in assay [19] it was -17.1% (inactive).
Regarding `C/C=C/C=C/C=O`, the Potency in assay [1] is > 92 µM (inactive); in [2], > 92 µM (inactive); in [5], 39.8 µM (active); in [6], 50.1 µM (active); in assay [7], 39.8 µM (active); in assay [8], 50.1 µM (active). For the same compound, the Potency is 39.8 µM (active) in assay [11]; 39.8 µM (active) in [12]; 50.1 µM (active) in assay [13]; 39.8 µM (active) in [14]; 25.1 µM (active) in assay [15]; 25.1 µM (active) in [16]. Moreover, in assay [17], the Potency was 39.8 µM (active). The Potency entry in assay [3] and in assay [4] was “inactive” throughout. Also, the activation in assay [20] was 0.0819% (inactive).
Turning to `O=C(O)/C=C/c1ccc(/C=C/C(=O)O)cc1`, the Potency in assay [1] and in assay [2] was > 92 µM (inactive) each time. Further, the Potency entry in assay [3], in assay [4], in [5], in [6], in assay [7] and in assay [8] was “inactive” throughout. In addition, the Potency result in assay [9], in [10], in assay [11], in [12], in [13] and in [14] was “inactive” each time. The Potency result in [15], in assay [16] and in [17] was “inactive” throughout. For the same compound, the max response in [18] is -0.222%; in assay [19], 14.1% (inactive). Besides, in assay [20], the activation was 0.407% (inactive).
Consider `CCCCCCc1ccc(-c2ccc(C#N)cc2)cc1`, for which the Potency in assay [1] and in assay [2] was > 92 µM (inactive) throughout. Besides, the Potency entry in [3], in assay [4], in [5], in assay [6], in [7] and in [8] was “inactive” in each case. Also, the Potency entry in assay [9], in [10], in [11], in assay [12], in assay [13] and in [14] was “inactive” in each case. For the same compound, the Potency entry in assay [15], in assay [16] and in assay [17] was “inactive” throughout. Further, the figures for the max response in assay [18] and in [19] were -7.3% and -14.6% (inactive), respectively.
Regarding `c1ccc(CSCc2ccccc2)cc1`, the Potency in assay [1] and in assay [2] was > 92 µM (inactive) in each case. Besides, the Potency result in [3], in assay [4], in assay [5], in assay [6], in assay [7] and in assay [8] was “inactive” in each case. The Potency result in assay [9], in [10], in [11], in assay [12], in [13] and in assay [14] was “inactive” in each case. Besides, the Potency entry in assay [15], in assay [16] and in assay [17] was “inactive” throughout. Besides, the max response is -3.11% in assay [18] and 1.24% (inactive) in [19]. For the same compound, the activation in assay [20] is -0.759% (inactive).
